# Activity calls are given as the source filed them. Rule for the calls: active = hit-call score of the fitted dose curve at least 0.9, where 1 is the maximum; inactive = score below 0.9.
# Experiments:
# [1] = ATG_CRE_CIS: Attagene CIS-FACTORIAL HepG2 Assay for human cAMP Responsive Element (CRE) binding protein 3 (AID 2282926); settings: HepG2 CRE cis-reporter, Attagene multiplexed mRNA; actives raise or lower the signal
# In short: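 Cells carrying cis-regulated reporter constructs respond through their own endogenous factors. After 24 h treatment, RNA is reverse-transcribed, amplified, labelled and sized by capillary electrophoresis; up- and down-regulation are both scored against vehicle.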
# [2] = target: CCAAT/enhancer-binding protein beta (Homo sapiens) (UniProt P17676); assay: ATG_C_EBP_CIS: Attagene CIS-FACTORIAL HepG2 Assay for human CCAAT/Enhancer Binding Protein (C/EBP) beta (AID 2282927); settings: HepG2 Attagene cis-factorial transcription factor reporter; actives raise or lower the signal
# CCAAT/enhancer-binding protein beta (Homo sapiens), sequence (P17676 whole entry, looked up): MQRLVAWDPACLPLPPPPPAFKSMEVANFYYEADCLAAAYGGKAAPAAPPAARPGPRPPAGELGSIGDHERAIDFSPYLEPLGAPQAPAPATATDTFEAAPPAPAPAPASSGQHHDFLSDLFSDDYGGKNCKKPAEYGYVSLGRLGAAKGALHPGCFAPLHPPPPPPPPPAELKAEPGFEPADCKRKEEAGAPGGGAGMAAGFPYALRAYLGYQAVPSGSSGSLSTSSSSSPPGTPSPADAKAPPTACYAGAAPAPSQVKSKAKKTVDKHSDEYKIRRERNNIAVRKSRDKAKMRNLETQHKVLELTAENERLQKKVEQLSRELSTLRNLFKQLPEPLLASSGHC
# In short: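 Changes in reporter mRNA, rather than exogenous chimeric receptor activity, reflect native C/EBP signalling in transfected HepG2 cells dosed for 24 h; transcripts are detected by RT-PCR and capillary electrophoresis.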
# [3] = ATG_CMV_CIS: Attagene CIS-FACTORIAL HepG2 Assay for human CMV (Internal Marker) (AID 2282928); settings: HepG2 CMV promoter reporter, transcription factor profiling; actives raise or lower the signal;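 note: endpoint acts as a background internal control marker rather than a target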
# In short: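 Fluorescence intensity of RT-PCR-derived reporter fragments, resolved by capillary electrophoresis, gives the signal. HepG2 liver cells bearing transfected cis-element reporters were treated 24 h; activity in either direction was fit relative to DMSO-treated controls.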
# [4] = ATG_DR4_LXR_CIS: Attagene CIS-FACTORIAL HepG2 Assay for human Liver X Receptor (LXR), DR4 submotif (AID 2282929); settings: HepG2 Attagene DR4 cis-reporter, mRNA transcription; actives raise or lower the signal
# In short: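 HepG2 cells transiently transfected with cis-promoter-driven multiplexed reporter units (DR4 element) were dosed for 24 h. Reporter mRNA was quantified by RT-PCR, fluorescent primer extension, HpaI digestion and capillary electrophoresis; bidirectional fitting versus DMSO baseline.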
# [5] = target: Aryl hydrocarbon receptor (Homo sapiens) (UniProt P35869); assay: ATG_Ahr_CIS: Attagene CIS-FACTORIAL HepG2 Assay for human Aryl Hydrocarbon Receptor (Ahr) (AID 2282930); settings: HepG2 AhR cis-factorial reporter transcription; actives raise or lower the signal
# Aryl hydrocarbon receptor (Homo sapiens), sequence (P35869 whole entry, looked up): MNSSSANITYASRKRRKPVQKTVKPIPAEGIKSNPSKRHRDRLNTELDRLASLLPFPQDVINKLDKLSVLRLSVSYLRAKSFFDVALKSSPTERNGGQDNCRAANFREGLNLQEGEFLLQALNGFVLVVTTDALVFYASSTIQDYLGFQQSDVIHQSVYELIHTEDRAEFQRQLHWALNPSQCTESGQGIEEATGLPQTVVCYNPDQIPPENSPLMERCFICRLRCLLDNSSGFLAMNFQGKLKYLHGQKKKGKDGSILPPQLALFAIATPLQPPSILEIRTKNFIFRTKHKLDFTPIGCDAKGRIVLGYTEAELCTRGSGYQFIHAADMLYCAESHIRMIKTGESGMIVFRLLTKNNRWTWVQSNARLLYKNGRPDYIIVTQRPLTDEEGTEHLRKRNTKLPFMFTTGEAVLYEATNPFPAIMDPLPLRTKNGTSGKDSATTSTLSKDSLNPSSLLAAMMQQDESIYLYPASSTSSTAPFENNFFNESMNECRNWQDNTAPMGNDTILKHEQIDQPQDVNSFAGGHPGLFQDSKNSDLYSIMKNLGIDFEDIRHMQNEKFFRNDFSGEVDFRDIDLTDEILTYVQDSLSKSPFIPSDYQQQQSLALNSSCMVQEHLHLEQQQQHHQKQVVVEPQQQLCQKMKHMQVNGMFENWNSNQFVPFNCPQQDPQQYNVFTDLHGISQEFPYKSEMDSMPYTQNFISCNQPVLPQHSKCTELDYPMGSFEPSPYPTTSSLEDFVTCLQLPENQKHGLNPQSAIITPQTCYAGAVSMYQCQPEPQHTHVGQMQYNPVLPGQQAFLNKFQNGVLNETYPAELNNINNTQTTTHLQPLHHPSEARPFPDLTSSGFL
# In short: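 HepG2, transient MRTU (cis) transfection, 24 h exposure. RNA → cDNA → PCR → 6-FAM primer extension → HpaI 2 h 37 C → CE. Fit: bidirectional, DMSO baseline.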
# [6] = ATG_AP_1_CIS: Attagene CIS-FACTORIAL HepG2 Assay for human Activator Protein 1 (AP-1) (AID 2282931); settings: HepG2 Attagene cis-factorial AP-1 reporter mRNA; actives raise or lower the signal
# In short: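 HepG2 cells transiently transfected with cis-element-driven multiplex reporter units; 24 h compound exposure. Reporter mRNA quantified by RT-PCR, FAM-labelled fragments resolved by capillary electrophoresis; bidirectional fit versus DMSO baseline.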
# [7] = ATG_AP_2_CIS: Attagene CIS-FACTORIAL HepG2 Assay for human Activator Protein 2 (AP-2) (AID 2282932); settings: HepG2 AP-2 cis-reporter, Attagene transcription factor profiling; actives raise or lower the signal
# In short: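 Endogenous transcription factor activity is reported through transfected multiplex reporter constructs in HepG2, after 24 h of compound exposure. Transcripts were quantified by RT-PCR and capillary electrophoresis of fluorescent fragments. Bidirectional fit against DMSO.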
# [8] = ATG_BRE_CIS: Attagene CIS-FACTORIAL HepG2 Assay for human Bone Morphogenetic Protein (BMP) Response Element (BRE) (AID 2282933); settings: HepG2 BMP response element reporter, Attagene transcription factor profiling; actives raise or lower the signal
# In short: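 Fluorescence-labelled reporter cDNA fragments, separated by capillary electrophoresis, gave the signal for this component of a 52-readout multiplex. HepG2 cells were transfected, exposed to chemicals for 24 h, and compared with DMSO using bidirectional fitting.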
# [9] = target: Retinoic acid receptor alpha (Homo sapiens) (UniProt P10276); assay: ATG_DR5_RAR_CIS: Attagene CIS-FACTORIAL HepG2 Assay for human Retinoic Acid Receptor Alpha (RARE), DR5 submotif (AID 2282934); settings: HepG2 Attagene cis-factorial RARE DR5 reporter, mRNA; actives raise or lower the signal;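 for AC50: reporter responds to endogenous RAR alpha beta and gamma in HepG2 not RARA alone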
# Retinoic acid receptor alpha (Homo sapiens), sequence (P10276 whole entry, looked up): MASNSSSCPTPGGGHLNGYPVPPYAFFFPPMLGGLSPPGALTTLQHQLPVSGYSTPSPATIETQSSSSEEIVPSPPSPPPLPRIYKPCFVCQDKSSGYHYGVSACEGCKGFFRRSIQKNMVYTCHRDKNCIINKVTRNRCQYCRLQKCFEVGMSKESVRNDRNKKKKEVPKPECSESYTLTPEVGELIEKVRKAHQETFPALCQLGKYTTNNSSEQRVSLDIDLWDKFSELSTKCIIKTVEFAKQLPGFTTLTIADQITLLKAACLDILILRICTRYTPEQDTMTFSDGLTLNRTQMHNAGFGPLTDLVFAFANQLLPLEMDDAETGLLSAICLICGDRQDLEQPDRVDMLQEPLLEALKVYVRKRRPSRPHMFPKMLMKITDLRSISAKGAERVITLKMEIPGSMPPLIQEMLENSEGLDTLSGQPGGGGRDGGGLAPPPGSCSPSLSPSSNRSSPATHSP
# In short: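 HepG2, transient cis-reporter transfection, 24 h exposure. mRNA readout: RT-PCR, FAM label, HpaI cut, capillary electrophoresis. DMSO baseline, gain/loss fitting.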
# [10] = target: Transcription factor E2F1 (Homo sapiens) (UniProt Q01094); assay: ATG_E2F_CIS: Attagene CIS-FACTORIAL HepG2 Assay for human E2F Transcription Factor 1 (AID 2282935); settings: HepG2 Attagene cis-reporter, E2F reporter RNA transcripts; actives raise or lower the signal
# Transcription factor E2F1 (Homo sapiens), sequence (Q01094 whole entry, looked up): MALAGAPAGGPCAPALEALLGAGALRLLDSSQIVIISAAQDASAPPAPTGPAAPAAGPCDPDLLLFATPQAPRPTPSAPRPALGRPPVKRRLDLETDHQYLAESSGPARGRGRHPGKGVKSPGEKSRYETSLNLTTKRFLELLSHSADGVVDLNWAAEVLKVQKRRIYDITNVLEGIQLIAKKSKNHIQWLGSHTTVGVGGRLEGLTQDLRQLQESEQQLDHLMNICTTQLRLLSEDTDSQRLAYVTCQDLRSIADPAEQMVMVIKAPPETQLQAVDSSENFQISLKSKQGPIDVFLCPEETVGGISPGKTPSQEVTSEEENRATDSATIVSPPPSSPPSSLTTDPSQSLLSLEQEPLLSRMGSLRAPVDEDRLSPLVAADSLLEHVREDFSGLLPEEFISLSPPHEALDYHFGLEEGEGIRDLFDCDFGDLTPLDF
# In short: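 Gain or loss of reporter transcript, fitted against DMSO, reflects E2F1-driven transcription. Transiently transfected HepG2 dosed 24 h before RNA isolation. Quantified by fluorescent RT-PCR products separated by capillary electrophoresis.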
SMILES,outcome [1],outcome [2],outcome [3],outcome [4],outcome [5],outcome [6],outcome [7],outcome [8],outcome [9],outcome [10],AC50 [1],AC50 [2],AC50 [4],AC50 [6],AC50 [9],AC50 [5],AC50 [3],AC50 [8],AC50 [10]
CC=CCO,inactive,inactive,inactive,inactive,inactive,inactive,inactive,inactive,inactive,inactive,–,–,–,–,–,–,–,–,–
CCCCCCCC/C=C\CCCCCCCC(=O)OCCO,–,–,inactive,–,inactive,–,inactive,inactive,–,inactive,50 µM (active),69 µM (active),50 µM (active),50 µM (active),59.4 µM (active),–,–,–,–
C=CC(=O)OCCC(=O)O,inactive,inactive,inactive,inactive,inactive,inactive,inactive,inactive,inactive,inactive,–,–,–,–,–,–,–,–,–
COc1ccc2nc(N)sc2c1,inactive,inactive,inactive,inactive,–,inactive,inactive,inactive,inactive,inactive,–,–,–,–,–,3.17 µM (active),–,–,–
CC(=O)Oc1ccc(C(C)=O)cc1,inactive,inactive,inactive,inactive,inactive,inactive,inactive,inactive,inactive,inactive,–,–,–,–,–,–,–,–,–
COC(=O)/C=C\C(=O)O,inactive,inactive,inactive,inactive,inactive,inactive,inactive,inactive,inactive,inactive,–,–,–,–,–,–,–,–,–
O=S(=O)(Oc1ccc(Cl)cc1Cl)c1ccccc1,inactive,inactive,–,–,inactive,inactive,inactive,–,inactive,inactive,–,–,48.8 µM (active),–,–,–,46.7 µM (active),61.4 µM (active),–
CC(=O)OC(C)C,inactive,inactive,inactive,inactive,inactive,inactive,inactive,inactive,inactive,inactive,–,–,–,–,–,–,–,–,–
CCCCCCCC(C)=O,inactive,inactive,inactive,inactive,inactive,inactive,inactive,inactive,inactive,inactive,–,–,–,–,–,–,–,–,–
Cc1cccc(N)n1,inactive,inactive,inactive,inactive,inactive,inactive,inactive,inactive,inactive,inactive,–,–,–,–,–,–,–,–,–
COc1cc(NC(=O)CC(C)=O)c(OC)cc1Cl,inactive,inactive,inactive,inactive,–,inactive,inactive,inactive,inactive,inactive,–,–,–,–,–,40.1 µM (active),–,–,–
CCOc1ccc(N)c([N+](=O)[O-])c1,inactive,inactive,inactive,inactive,inactive,inactive,inactive,inactive,inactive,inactive,–,–,–,–,–,–,–,–,–
CC=CC(=O)N(CC)c1ccccc1C,inactive,inactive,inactive,inactive,inactive,inactive,inactive,inactive,inactive,inactive,–,–,–,–,–,–,–,–,–
Nc1ccc(-c2ccc(F)cc2)cc1,inactive,inactive,inactive,inactive,inactive,inactive,inactive,inactive,inactive,inactive,–,–,–,–,–,–,–,–,–
CCCOCCOCCOCCO,inactive,inactive,inactive,inactive,inactive,inactive,inactive,inactive,inactive,inactive,–,–,–,–,–,–,–,–,–
COc1c2ccoc2cc2oc(=O)ccc12,inactive,inactive,inactive,inactive,inactive,inactive,inactive,inactive,inactive,inactive,–,–,–,–,–,–,–,–,–
Cc1cccc(OCCOc2cccc(C)c2)c1,inactive,inactive,inactive,inactive,inactive,inactive,inactive,inactive,inactive,inactive,–,–,–,–,–,–,–,–,–
OC1OCCOC1O (stereo not given),inactive,inactive,inactive,inactive,inactive,inactive,inactive,inactive,inactive,inactive,–,–,–,–,–,–,–,–,–
CC(C)CCCCCOC(=O)CCS,inactive,inactive,inactive,inactive,inactive,inactive,inactive,inactive,inactive,inactive,–,–,–,–,–,–,–,–,–
CCCCCc1ccc(Cl)cc1,inactive,inactive,–,inactive,inactive,inactive,inactive,inactive,–,–,–,–,–,–,84.1 µM (active),–,66.4 µM (active),–,61.5 µM (active)
O=C1C(N(CO)C(=O)NCO)N(CO)C(=O)N1CO (stereo not given),inactive,inactive,inactive,inactive,inactive,inactive,inactive,inactive,inactive,inactive,–,–,–,–,–,–,–,–,–
C[Si](C)(CCCN)O[Si](C)(C)CCCN,inactive,inactive,inactive,inactive,inactive,inactive,inactive,inactive,inactive,inactive,–,–,–,–,–,–,–,–,–
O=C(Cl)c1cc(C(=O)Cl)cc(C(=O)Cl)c1,inactive,inactive,inactive,inactive,–,inactive,inactive,–,inactive,inactive,–,–,–,–,–,77.5 µM (active),–,125 µM (active),–

# From PubChem BioAssay (EPA / NIEHS)
